Experimental findings from publication PMC12820563, “FoxP3 forms a head-to-head dimer in vivo and stabilizes its multimerization on adjacent microsatellites” are described below.

The full ranking holds about 16,000 sequences; the median of “rpm ratio (pull-down/input)” is about 0.5, and the highest 2% start at about 5.5. What follows is part of a selection rich in the highest values, with near analogues and random picks from the rest.

The assay addresses T1, MBP-FoxP3dN (Mus musculus, UniProt Q99JB6 188-423).
T1 sequence: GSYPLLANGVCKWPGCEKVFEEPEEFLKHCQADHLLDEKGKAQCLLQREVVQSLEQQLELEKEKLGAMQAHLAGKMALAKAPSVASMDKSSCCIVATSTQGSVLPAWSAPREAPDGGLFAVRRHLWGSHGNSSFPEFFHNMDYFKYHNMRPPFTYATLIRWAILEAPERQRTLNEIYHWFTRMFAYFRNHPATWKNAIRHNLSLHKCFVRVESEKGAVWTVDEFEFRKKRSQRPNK
In words: PD-seq (MBP pull-down with sequencing); 20 mM Tris-HCl pH 7.5, 100 mM NaCl, 1.5 mM MgCl2, 0.4 uM protein, 0.1 uM dsDNA library, 30 min, room temperature, amylose pull-down; high values mean tight binding. The note with it: protein: recombinant; tags: His6-MBP; chain copies: 2; dsDNA, one strand shown. In a few lines:
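A fragment of mouse FoxP3 or FoxP1 without its N-terminus, carrying a His6-MBP tag and produced in E. coli, was combined at 0.4 µM with a 0.1 µM degenerate double-stranded DNA library filled in with Klenow. The mixture sat for 30 min at room temperature in Tris pH 7.5 buffer containing NaCl and MgCl2. Protein–DNA complexes were captured on amylose resin, washed three times, and the DNA was freed with proteinase K, barcoded by PCR and sequenced on Illumina. Binding is expressed as reads-per-million enrichment of pull-down over input, with replicates pooled.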
“GATGATTGTTCTCCCAGCTGATGAATTGTAATGCTCGAGTAAACAAATTTTCCTAATCTTTCTGTTCAAGCGCCATCTAC”: the binding signal was 1.07 RPM ratio (pull-down/input).

Take “GATGATTGTTCTCCCAGCTGATGAATTGTTTGCGTCGAGTAAACAAATTTTCCTAATCTTTCTGTTCAAGCGCCATCTAC”: the binding signal was 6.41 RPM ratio (pull-down/input).

“GATGATTGTTCTCCCAGCTGATGAATTCGGCAAGTCGAGTAAACAAATTTTCCTAATCTTTCTGTTCAAGCGCCATCTAC”: the binding signal is 1.34 RPM ratio (pull-down/input).

Turning to “GATGATTGTTCTCCCAGCTGATGAATTGAAAACATCGAGTAAACAAATTTTCCTAATCTTTCTGTTCAAGCGCCATCTAC”, the binding signal was 1.27 RPM ratio (pull-down/input).

As for “GATGATTGTTCTCCCAGCTGATGAATTTGCTGCTTCGAGTAAACAAATTTTCCTAATCTTTCTGTTCAAGCGCCATCTAC”, the binding signal is 3.05 RPM ratio (pull-down/input).

As for “GATGATTGTTCTCCCAGCTGATGAATTTCGCGAGTCGAGTAAACAAATTTTCCTAATCTTTCTGTTCAAGCGCCATCTAC”, the binding signal is 0.675 RPM ratio (pull-down/input).

Consider “GATGATTGTTCTCCCAGCTGATGAATTCTGATGCTCGAGTAAACAAATTTTCCTAATCTTTCTGTTCAAGCGCCATCTAC”, for which the binding signal was 1.09 RPM ratio (pull-down/input).

As for “GATGATTGTTCTCCCAGCTGATGAATTGTTCGCATCGAGTAAACAAATTTTCCTAATCTTTCTGTTCAAGCGCCATCTAC”, the binding signal was 1.1 RPM ratio (pull-down/input).

As for “GATGATTGTTCTCCCAGCTGATGAATTTACGTCGTCGAGTAAACAAATTTTCCTAATCTTTCTGTTCAAGCGCCATCTAC”, the binding signal was 0.839 RPM ratio (pull-down/input).

As for “GATGATTGTTCTCCCAGCTGATGAATTTATATTGTCGAGTAAACAAATTTTCCTAATCTTTCTGTTCAAGCGCCATCTAC”, the binding signal was 2.37 RPM ratio (pull-down/input).

As for “GATGATTGTTCTCCCAGCTGATGAATTTTTTGCCTCGAGTAAACAAATTTTCCTAATCTTTCTGTTCAAGCGCCATCTAC”, the binding signal was 0.432 RPM ratio (pull-down/input).

Turning to “GATGATTGTTCTCCCAGCTGATGAATTTTTTGTGTCGAGTAAACAAATTTTCCTAATCTTTCTGTTCAAGCGCCATCTAC”, the binding signal was 0.531 RPM ratio (pull-down/input).

For the sequence “GATGATTGTTCTCCCAGCTGATGAATTGTATTATTCGAGTAAACAAATTTTCCTAATCTTTCTGTTCAAGCGCCATCTAC”, the binding signal is 5.22 RPM ratio (pull-down/input).

On to “GATGATTGTTCTCCCAGCTGATGAATTGCAGCCTTCGAGTAAACAAATTTTCCTAATCTTTCTGTTCAAGCGCCATCTAC”, for which the binding signal is 2.83 RPM ratio (pull-down/input).

“GATGATTGTTCTCCCAGCTGATGAATTCTTGAATTCGAGTAAACAAATTTTCCTAATCTTTCTGTTCAAGCGCCATCTAC”: the binding signal was 0.493 RPM ratio (pull-down/input).

Regarding “GATGATTGTTCTCCCAGCTGATGAATTGTGCTGTTCGAGTAAACAAATTTTCCTAATCTTTCTGTTCAAGCGCCATCTAC”, the binding signal was 3.6 RPM ratio (pull-down/input).

Take “GATGATTGTTCTCCCAGCTGATGAATTAGTGAATTCGAGTAAACAAATTTTCCTAATCTTTCTGTTCAAGCGCCATCTAC”: the binding signal was 0.976 RPM ratio (pull-down/input).

For the sequence “GATGATTGTTCTCCCAGCTGATGAATTGTAGCATTCGAGTAAACAAATTTTCCTAATCTTTCTGTTCAAGCGCCATCTAC”, the binding signal was 5.76 RPM ratio (pull-down/input).

In the case of “GATGATTGTTCTCCCAGCTGATGAATTAGTTTACTCGAGTAAACAAATTTTCCTAATCTTTCTGTTCAAGCGCCATCTAC”, the binding signal was 5.83 RPM ratio (pull-down/input).

In the case of “GATGATTGTTCTCCCAGCTGATGAATTCCCGTCTTCGAGTAAACAAATTTTCCTAATCTTTCTGTTCAAGCGCCATCTAC”, the binding signal is 0.33 RPM ratio (pull-down/input).

For “GATGATTGTTCTCCCAGCTGATGAATTTGTTGTATCGAGTAAACAAATTTTCCTAATCTTTCTGTTCAAGCGCCATCTAC”, the binding signal is 7.55 RPM ratio (pull-down/input).

In the case of “GATGATTGTTCTCCCAGCTGATGAATTTTTTACGTCGAGTAAACAAATTTTCCTAATCTTTCTGTTCAAGCGCCATCTAC”, the binding signal is 0.246 RPM ratio (pull-down/input).

As to “GATGATTGTTCTCCCAGCTGATGAATTTGTTTGATCGAGTAAACAAATTTTCCTAATCTTTCTGTTCAAGCGCCATCTAC”, the binding signal is 5.99 RPM ratio (pull-down/input).

As to “GATGATTGTTCTCCCAGCTGATGAATTTACCGCATCGAGTAAACAAATTTTCCTAATCTTTCTGTTCAAGCGCCATCTAC”, the binding signal was 1.17 RPM ratio (pull-down/input).

On to “GATGATTGTTCTCCCAGCTGATGAATTATTTTTGTCGAGTAAACAAATTTTCCTAATCTTTCTGTTCAAGCGCCATCTAC”, for which the binding signal was 0.947 RPM ratio (pull-down/input).

With “GATGATTGTTCTCCCAGCTGATGAATTATTAGCTTCGAGTAAACAAATTTTCCTAATCTTTCTGTTCAAGCGCCATCTAC”, the binding signal is 0.671 RPM ratio (pull-down/input).

With “GATGATTGTTCTCCCAGCTGATGAATTTGGTGTGTCGAGTAAACAAATTTTCCTAATCTTTCTGTTCAAGCGCCATCTAC”, the binding signal is 3.91 RPM ratio (pull-down/input).

As to “GATGATTGTTCTCCCAGCTGATGAATTGAGGCCGTCGAGTAAACAAATTTTCCTAATCTTTCTGTTCAAGCGCCATCTAC”, the binding signal was 0.905 RPM ratio (pull-down/input).

Consider “GATGATTGTTCTCCCAGCTGATGAATTATGAAATTCGAGTAAACAAATTTTCCTAATCTTTCTGTTCAAGCGCCATCTAC”, for which the binding signal was 0.632 RPM ratio (pull-down/input).

Turning to “GATGATTGTTCTCCCAGCTGATGAATTGCGTGTGTCGAGTAAACAAATTTTCCTAATCTTTCTGTTCAAGCGCCATCTAC”, the binding signal was 2.22 RPM ratio (pull-down/input).

Regarding “GATGATTGTTCTCCCAGCTGATGAATTCAAACATTCGAGTAAACAAATTTTCCTAATCTTTCTGTTCAAGCGCCATCTAC”, the binding signal was 1.12 RPM ratio (pull-down/input).

As for “GATGATTGTTCTCCCAGCTGATGAATTTTATTTTTCGAGTAAACAAATTTTCCTAATCTTTCTGTTCAAGCGCCATCTAC”, the binding signal was 4.17 RPM ratio (pull-down/input).

As to “GATGATTGTTCTCCCAGCTGATGAATTCATGCATTCGAGTAAACAAATTTTCCTAATCTTTCTGTTCAAGCGCCATCTAC”, the binding signal is 5.77 RPM ratio (pull-down/input).

On to “GATGATTGTTCTCCCAGCTGATGAATTGCCATCTTCGAGTAAACAAATTTTCCTAATCTTTCTGTTCAAGCGCCATCTAC”, for which the binding signal is 1.07 RPM ratio (pull-down/input).

“GATGATTGTTCTCCCAGCTGATGAATTCTATAGCTCGAGTAAACAAATTTTCCTAATCTTTCTGTTCAAGCGCCATCTAC”: the binding signal is 0.43 RPM ratio (pull-down/input).

As to “GATGATTGTTCTCCCAGCTGATGAATTTGGTCCGTCGAGTAAACAAATTTTCCTAATCTTTCTGTTCAAGCGCCATCTAC”, the binding signal is 0.363 RPM ratio (pull-down/input).

In the case of “GATGATTGTTCTCCCAGCTGATGAATTACAGCATTCGAGTAAACAAATTTTCCTAATCTTTCTGTTCAAGCGCCATCTAC”, the binding signal was 5.18 RPM ratio (pull-down/input).

For “GATGATTGTTCTCCCAGCTGATGAATTCCAGCTGTCGAGTAAACAAATTTTCCTAATCTTTCTGTTCAAGCGCCATCTAC”, the binding signal was 0.355 RPM ratio (pull-down/input).

For the sequence “GATGATTGTTCTCCCAGCTGATGAATTAGGACATTCGAGTAAACAAATTTTCCTAATCTTTCTGTTCAAGCGCCATCTAC”, the binding signal is 0.784 RPM ratio (pull-down/input).

Regarding “GATGATTGTTCTCCCAGCTGATGAATTTGTGTAATCGAGTAAACAAATTTTCCTAATCTTTCTGTTCAAGCGCCATCTAC”, the binding signal is 4.48 RPM ratio (pull-down/input).

For “GATGATTGTTCTCCCAGCTGATGAATTCCGCCATTCGAGTAAACAAATTTTCCTAATCTTTCTGTTCAAGCGCCATCTAC”, the binding signal was 5.49 RPM ratio (pull-down/input).

“GATGATTGTTCTCCCAGCTGATGAATTTTCGCATTCGAGTAAACAAATTTTCCTAATCTTTCTGTTCAAGCGCCATCTAC”: the binding signal is 6.27 RPM ratio (pull-down/input).
